Data from PubChem BioAssay AID1259421 (Broad Institute, 2018).
Several values for one entry are separate records, joined by “and”; a condition that tells them apart may be missing. Equal entries are not always repeated. About 610 (9.5%) of roughly 6,400 compounds were called active. Cut-off read from the data, not from the text of the source: active = activity change below about -70%; inconclusive = no clear call, values can overlap the other calls; inactive = above that. The full list was thinned out, with actives kept by preference. A structure can be active in one record and inactive in another.

Assay: T. gondii ME49Luc in HeLa cells, luciferase assay, 72 h, no IFN-y (AID 1259421)
Details: stronger effect = lower value, concentration not given here
In the case of `N[C@@]1(C(=O)O)CC[C@H]2[C@H](C(=O)O)[C@H]21`, the activity change, negative = inhibition is reported as 6.82% (inactive). With `CC(=O)[C@H]1CCC2C3CC=C4C[C@@H](OC(=O)CCC(=O)O)CC[C@]4(C)C3CC[C@@]21C` (some centres undefined) the activity change, negative = inhibition was 4.41% (inactive) and 6.51% (inactive). With `CC(C)n1nnc2cc(C(=O)O)ccc21` the activity change, negative = inhibition was 9.2% (inactive) and 12.9% (inactive). For `CN1CCN(c2cccc(Nc3nc4c(-c5ccc(S(C)(=O)=O)cc5)cccn4n3)c2)CC1`, the activity change, negative = inhibition was -0.0052% (inactive). With `N[C@@H]1CCN(O)C1=O` the activity change, negative = inhibition was 15% (inactive). With `S=c1nc[nH]c2nc[nH]c12` the activity change, negative = inhibition was -59.8% (inactive). In the case of `C[C@@H]1C(=O)O[C@H]2CC34[C@H]5C[C@@H](C(C)(C)C)[C@]36[C@@H](OC(=O)[C@@H]6O)O[C@@]4(C(=O)O5)[C@]21O` (some centres undefined), the activity change, negative = inhibition is reported as 5.52% (inactive). With `CC1(C)Oc2ccc(C#N)cc2[C@H](N2CCCC2=O)[C@H]1O` (racemic) the activity change, negative = inhibition was 17% (inactive). In the case of `O=C(Nc1cccc(Cl)c1)c1ccccn1`, the activity change, negative = inhibition is reported as 154% (inactive). With `CCCCC/C=C\C/C=C\C/C=C\CCCCCCC(=O)O` the activity change, negative = inhibition was 4.57% (inactive). For `Nc1c[n+](N2CCOCC2)no1`, the activity change, negative = inhibition was 18.8% (inactive). With `COc1cccc(N2CCN(C3=Nc4c(F)cccc4[C@H](CC(=O)O)N3c3cc(C(F)(F)F)ccc3OC)CC2)c1` the activity change, negative = inhibition was -1.57% (inactive). In the case of `c1ccc2sc(SN3CCOCC3)nc2c1`, the activity change, negative = inhibition is reported as 17.7% (inactive). In the case of `CC(=O)c1ccc2c(c1)[C@H](NC(=O)c1ccc(F)c(Cl)c1)[C@H](O)C(C)(C)O2`, the activity change, negative = inhibition is reported as -1.26% (inactive). In the case of `CO[C@H]1C[C@H](O[C@H]2[C@H](C)[C@@H](OC3O[C@H](C)C[C@H](N(C)C)[C@H]3OC(C)=O)[C@@H](C)C[C@]3(CO3)C(=O)[C@H](C)[C@@H](OC(C)=O)[C@@H](C)[C@@H](C)OC(=O)[C@@H]2C)O[C@@H](C)[C@@H]1OC(C)=O` (some centres undefined), the activity change, negative = inhibition is reported as 5.2% (inactive). In the case of `COC(=O)C1=C(C)NC(C)=C(C(=O)O[C@H]2CCN(Cc3ccccc3)C2)[C@H]1c1cccc([N+](=O)[O-])c1`, the activity change, negative = inhibition is reported as 0.473% (inactive). With `CCN(CC)CCCCN1c2ccccc2Oc2ccc(Cl)cc21` the activity change, negative = inhibition was -10.3% (inactive) and 12.5% (inactive). For `CCOC(=O)C(C)Oc1cccc2c(=O)n(CC(=O)Nc3ccc4c(c3)OCCO4)ccc12` (centres undefined), the activity change, negative = inhibition was 14.7% (inactive). With `Cc1ccc([N+](=O)[O-])cc1S(=O)(=O)N(C)C` the activity change, negative = inhibition was 16.2% (inactive) and 6.9% (inactive). With `O=C(O)C1CC(O)CN1` (centres undefined) the activity change, negative = inhibition was -0.806% (inactive). For `O=c1cc(-c2ccccc2O)oc2cc(O)ccc12`, the activity change, negative = inhibition was 190% (inactive). For `CCOc1ccc(N=C(C)Nc2ccc(OCC)cc2)cc1`, the activity change, negative = inhibition was 3.11% (inactive). With `CN(C)C(=O)Nc1cccc(-c2ccc(N(C)C)cc2)c1` the activity change, negative = inhibition was 27.1% (inactive). With `CC(C)(Oc1ccc(Cl)cc1)C(=O)N1CSCC1C(=O)O` (centres undefined) the activity change, negative = inhibition was 19% (inactive). For `COc1ccc2c(c1)OCC(Cc1ccc(OC)c(OC(C)=O)c1)C2=O` (centres undefined), the activity change, negative = inhibition was -72% (active). For `CC(=O)O[C@H]1C[C@@H](OC(C)=O)C(C)(C)C2C[C@@H](O)[C@]3(C)C(CC[C@@]4(C)[C@H](c5ccoc5)OC(=O)[C@H]5O[C@]543)[C@]21C` (some centres undefined), the activity change, negative = inhibition was 5.63% (inactive). With `COc1cc(-c2ncn(/C=C\C(=O)OC(C)C)n2)cc(C(F)(F)F)c1` the activity change, negative = inhibition was -86.8% (active). For `Cc1nc(Nc2ncc(C(=O)Nc3c(C)cccc3Cl)s2)cc(N2CCN(CCO)CC2)n1`, the activity change, negative = inhibition was -75.5% (active) and -82.6% (active). In the case of `O=C(O)c1cc(=O)c2cccc(O)c2[nH]1`, the activity change, negative = inhibition is reported as -75.2% (active). For `CC[C@@]1(O)C(=O)OCc2c1cc1n(c2=O)Cc2c-1nc1cc(F)c(C)c3c1c2[C@@H](N)CC3`, the activity change, negative = inhibition was -89.9% (active). For `COc1cc(-c2ccc(=O)[nH]n2)ccc1OC(F)F`, the activity change, negative = inhibition was -98.8% (active) and -89.5% (active). For `N=C(N)c1ccc2cc(OC(=O)c3ccc(N=C(N)N)cc3)ccc2c1`, the activity change, negative = inhibition was 4.69% (inactive). In the case of `CC(O)CN(CCN(CC(C)O)CC(C)O)CC(C)O` (centres undefined), the activity change, negative = inhibition is reported as 15.4% (inactive). For `Cc1ccc(-c2cc(C(F)(F)F)nn2-c2ccc(S(N)(=O)=O)cc2)cc1`, the activity change, negative = inhibition was 17% (inactive) and 0.0196% (inactive). With `CC1=CC2C(CC1=O)C(C)=CCC2C(C)C` (centres undefined) the activity change, negative = inhibition was 4.22% (inactive). For `C[C@]12CCC3c4ccc(OS(=O)(=O)O)cc4CCC3C1CC[C@H]2O` (some centres undefined), the activity change, negative = inhibition was -7.66% (inactive). With `CC(=O)OCC(=O)[C@@]12OC3(CCCC3)O[C@@H]1CC1C3CCC4=CC(=O)C=C[C@]4(C)[C@@]3(F)[C@@H](O)C[C@@]12C` (some centres undefined) the activity change, negative = inhibition was -7.19% (inactive) and -8.15% (inactive). For `OCCN1CCN(CCCN2c3ccccc3Sc3ccc(C(F)(F)F)cc32)CC1`, the activity change, negative = inhibition was -60% (inactive) and -63.7% (inactive). For `CN(CCOP(=O)(O)O)C(=N)N`, the activity change, negative = inhibition was 22.7% (inactive) and 1.51% (inactive). With `CCCOc1ccc(S(=O)(=O)N2CCN(CCO)CC2)cc1-c1nc2c(CCC)cn(CC)c2c(=O)[nH]1` the activity change, negative = inhibition was 0.0881% (inactive). For `CCO[C@@H](Cc1ccc(OCCc2ccc(OS(C)(=O)=O)cc2)cc1)C(=O)O`, the activity change, negative = inhibition was 11% (inactive). With `O=C(O)C1=CC(O)C(O)[C@H](O)C1` (some centres undefined) the activity change, negative = inhibition was -17.2% (inactive). For `Cc1c(C)n(Cc2ccccc2)c2ccc(C(=O)OCCN(C)C)cc12`, the activity change, negative = inhibition was 11.3% (inactive). With `c1ncc(CCCC2CCNCC2)[nH]1` the activity change, negative = inhibition was 2.3% (inactive). In the case of `COc1ccc(Cc2nccc3cc(OC)c(OC)cc23)cc1OC`, the activity change, negative = inhibition is reported as -2.52% (inactive) and -6.18% (inactive). For `COc1cccc2cc(-c3nc(C4CCC(C(=O)O)CC4)n4ncnc(N)c34)[nH]c12` (centres undefined), the activity change, negative = inhibition was -19.8% (inactive). In the case of `N[C@@H](CSCCCO)C(=O)O`, the activity change, negative = inhibition is reported as 9.56% (inactive) and 5.2% (inactive). With `NC(=O)C(c1ccccc1)(c1ccc(F)cc1)c1ccc(F)cc1` the activity change, negative = inhibition was 1.76% (inactive). With `C[C@H](NC(=O)/C(C#N)=C/c1cccc(Br)n1)c1ccccc1` the activity change, negative = inhibition was -73.9% (active). With `N[C@@H](C(=O)O)[C@@H](OCc1ccccc1)C(=O)O` (racemic) the activity change, negative = inhibition was 8.74% (inactive). In the case of `O=C1NC(=O)C2(CCOc3ccc(F)cc32)N1` (centres undefined), the activity change, negative = inhibition is reported as 17.5% (inactive). For `COc1cc(Nc2ncc(F)c(Nc3ccc4c(n3)NC(=O)C(C)(C)O4)n2)cc(OC)c1OC`, the activity change, negative = inhibition was -51.7% (inactive) and -21% (inactive). In the case of `Nc1nc(=O)n([C@@H]2O[C@H](CO)[C@@H](O)[C@@H]2F)cc1I`, the activity change, negative = inhibition is reported as 9.84% (inactive). With `COc1ccc2c(c1)c(C1=C(c3c[nH]c4ccccc34)C(=O)NC1=O)cn2CCCN(C)C` the activity change, negative = inhibition was -36.9% (inactive). With `CCCCCCOC(=O)/N=C(/N)c1ccc(NCc2nc3cc(C(=O)N(CCC(=O)OCC)c4ccccn4)ccc3n2C)cc1` the activity change, negative = inhibition was 13.2% (inactive). In the case of `Cc1cc(C)c(Nc2ccnc(Nc3ccc(C#N)cc3)n2)c(C)c1`, the activity change, negative = inhibition is reported as -44.9% (inactive). With `COc1ccccc1N1CCN(CCCCN2C(=O)CCC2=O)CC1` the activity change, negative = inhibition was -10.5% (inactive) and 6.09% (inactive). With `C=CC(=O)Nc1cccc(Oc2nc(Nc3ccc(N4CCN(C)CC4)cc3)ncc2Cl)c1` the activity change, negative = inhibition was -59.1% (inactive). In the case of `CC(C)(C)c1ccc(C(O)CCCN2CCC(C(O)(c3ccccc3)c3ccccc3)CC2)cc1` (centres undefined), the activity change, negative = inhibition is reported as -86.1% (active) and 8% (inactive). For `COc1ccc(-c2oc3ccccc3c(=O)c2O)cc1OC`, the activity change, negative = inhibition was 17.9% (inactive). For `Cn1cc(C(=O)[C@@H]2CCc3nc[nH]c3C2)c2ccccc21`, the activity change, negative = inhibition was 3.43% (inactive). For `O=C(CCCCCCC(=O)Nc1ccccc1)NO`, the activity change, negative = inhibition was -84% (active) and -91.4% (active) and -89.3% (active). In the case of `CCC1OC(=O)[C@H](C)C(=O)[C@H](C)[C@@H](OC2O[C@H](C)C[C@H](N(C)C)[C@H]2O)[C@](C)(OC)C[C@@H](C)C(=O)[C@H](C)[C@H]2N(CCCCn3cnc(-c4cccnc4)c3)C(=O)O[C@@]12C` (some centres undefined), the activity change, negative = inhibition is reported as -5.19% (inactive). In the case of `NC(CSSCC(N)C(=O)O)C(=O)O` (centres undefined), the activity change, negative = inhibition is reported as 13.9% (inactive). For `CC1(C)O[C@@H]2CC3C4C[C@H](F)C5=CC(=O)CC[C@]5(C)C4[C@@H](O)C[C@]3(C)[C@]2(C(=O)CO)O1` (some centres undefined), the activity change, negative = inhibition was -1.03% (inactive) and -3% (inactive). For `CCNC(=O)c1noc(-c2cc(C(C)C)c(O)cc2O)c1-c1ccc(CN2CCOCC2)cc1`, the activity change, negative = inhibition was -87.9% (active). With `COCCOc1ccc(N2CCN(CCn3ncc4c3nc(N)n3nc(-c5ccco5)nc43)CC2)cc1` the activity change, negative = inhibition was -6.85% (inactive). For `C#CC1(O)CCC2C3CCC4=Cc5oncc5CC4(C)C3CCC21C` (centres undefined), the activity change, negative = inhibition was -93.9% (active). In the case of `NC(=O)NCCCC(N)C(=O)O` (centres undefined), the activity change, negative = inhibition is reported as 15% (inactive).
